The structures appear in SMILES notation. Results filed as inconclusive are left out. A call without a number means that no potency is given here. Activity calls are given as the source filed them. Calls come from the whole dose curve; as a rule, active = well fitted activation curve with a large enough effect in the repeat runs; inconclusive = weak or mixed curves; inactive = no such curve, though single readings can be large or run the other way.
Potency is the fitted concentration of half-maximal effect.

This test has as its target Nuclear receptor subfamily 1 group I member 2 (Homo sapiens) (UniProt O75469). The experiment in a line: CYP3A4 induction through human pregnane X receptor (PXR) by small molecules, qHTS assay (AID 1346984). Note: nearly all actives have a fitted effect of over 40% in size. Particulars: DPX-2 HepG2 PXR, CYP3A4-luciferin luminescence, 24 h; series mostly up to 46.1 µM. A digest of the protocol: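 After 24 h at 37C with compound, DPX-2 cells (HepG2, co-transfected PXR response element and CYP3A4 promoter-luciferase) got 3uM final P450-Glo Luciferin-IPA for 3 h; One-Glo luminescence followed.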
For orientation: qHTS replaces the single test concentration by a dilution series.
Take `CC(=O)Nc1c(I)cc(I)c(C(=O)O)c1I`: the Potency entry was “inactive”. Under `CCCC(=O)O[C@]1(C(=O)CO)CC[C@H]2[C@@H]3CCC4=CC(=O)CC[C@]4(C)[C@H]3[C@@H](O)C[C@@]21C` stands “inactive”; under `CCOC(=O)c1cccc(N)c1`, “inactive”. As to `CCN(CC)CCOCCOC(=O)C1(c2ccccc2)CCCC1`, the Potency was 12.6 µM (active). For `NC(=O)c1cn(Cc2c(F)cccc2F)nn1`, the Potency result is “inactive”. Consider `NS(=O)(=O)c1cc(C(=O)O)cc(N2CCCC2)c1Oc1ccccc1`, for which the Potency entry was “inactive”. Under `CN1CC(=O)NC1=N` stands “inactive”; under `COc1c(N2C[C@@H]3CCCN[C@@H]3C2)c(F)cc2c(=O)c(C(=O)O)cn(C3CC3)c12`, “inactive”; under `CCN1CCC[C@H]1CNC(=O)c1c(O)c(Cl)cc(Cl)c1OC`, “inactive”.

As to `CC(=O)OCC(CCn1cnc2cnc(N)nc21)COC(C)=O`, the Potency entry is “inactive”.

The values above are taken from PubChem BioAssay (Tox21).
